# Assay outcomes from PubChem BioAssay.
# BaF3 parental – parental Ba/F3 cell viability inhibition, counter-screen for JAK2V617F inhibitor project, murine pro-B, CellTiter-Glo luminescence | CellTiter-Glo ATP luminescence | inhibition, % at 5.6 µM | actives 1.1% (n = 220,000);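 active means inhibition above a per-campaign cutoff, the mean inhibition of all tested compounds plus 3 SD, cut at about 27% in these data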;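 further: 0% = DMSO wells and 100% = JAK Inhibitor I control wells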
# IEC-6 tox-1 – cytotoxicity in IEC-6 intestinal epithelial cells, primary screen, cytotoxicity control for KLF5 inhibitor project, cell-based, luminescence | IEC-6 cytotoxicity, luminescence viability | inhibition, % at 5 µM | actives 0.78% (n = 290,000); in the data active means inhibition above about 22%;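 further: 0% = plate median of test compound wells and 100% = cytotoxic reference compound wells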
# APP 5UTR inh – inhibitors of APP translation via 5'UTR reporter, primary screen, APP 5'UTR luciferase, SH-SY5Y cells | SH-SY5Y APP 5'UTR-luciferase reporter, luminescence | inhibition, % at 2 µM | actives 0.82% (n = 190,000);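 active means inhibition above a set limit, derived from the sample mean plus 3 SD, cut at about 45% in these data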
# Ba/F3 V617F tox – reduced viability of JAK2V617F-dependent Ba/F3 cells, primary screen, JAK2V617F inhibitor project, cell-based, Ba/F3 EpoR-JAK2V617F, luminescence; actives 1.1% (n = 220,000); ATP luminescence; inhibition, % at 5.6 µM;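 active means inhibition above the campaign mean plus 3 SD over all tested compounds, cut at about 24% in these data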;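 further: cytokine-independent growth of Ba/F3 cells driven by EpoR plus mutant JAK2; 0% = DMSO-treated cells and 100% = JAK inhibitor I control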
# KLF5 inhibitor – KLF5 expression inhibitors, primary screen, DLD-1 cells, luminescence; DLD-1 KLF5 promoter-luciferase reporter; inhibition, % at 5 µM; actives 0.23% (n = 290,000); AID 1700, 2009;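 active means inhibition above a per-plate limit of that plate's mean compound inhibition plus 3 SD, cut at about 60% in these data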;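 further: 0% = DMSO wells and 100% = LY294002 at 200 µM; higher means less KLF5 promoter-driven luciferase light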
# KLF5 inh confirm – KLF5 expression inhibitors, confirmation, DLD-1 cells, luminescence | shares compounds with KLF5 inhibitor | DLD-1 KLF5 promoter firefly luciferase reporter | inhibition, % at 4 µM | actives 79% (n = 610) | AID 1834, 2009;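 active means inhibition above a set limit taken from the earlier primary screen, cut at about 63% in these data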;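 further: 0% = DMSO wells and 100% = LY294002 at 200 µM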
# IEC-6 tox-2 – cytotoxicity in rat IEC-6 cells, cytotoxicity control for KLF5 inhibitor project, cell-based, luminescence, triplicate; IEC-6 rat intestinal cells, viability luminescence; shares compounds with KLF5 inhibitor; inhibition, % at 4 µM; actives 56% (n = 610); AID 1905, 2009; in the data active means inhibition above about 23%;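 further: cells exposed to compounds for 48 hours before viability read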
# Starred values were filed as active, the others as inactive; . = not tested or not shown. Sampled rows, rich in hits. Any-hit rate of the full collection: about 1.9%.
SMILES,BaF3 parental,IEC-6 tox-1,APP 5UTR inh,Ba/F3 V617F tox,KLF5 inhibitor,KLF5 inh confirm,IEC-6 tox-2
CC(=O)Nc1ccc(S(=O)(=O)NCCC(=O)N2CCc3ccccc32)cc1,.,-4.6,.,.,-7.7,.,.
COc1ccc(CCNC(=O)c2ccc3c(c2)OCCO3)cc1,1.2,-4.1,-29.2,-5.0,-116.7,.,.
Cc1cc(C(=O)Nc2ccc3[nH]ccc3c2)no1,-4.3,6.0,.,-3.0,-111.8,.,.
O=C(Oc1ccc(Br)cc1C(=S)N1CCCC1)c1ccccc1Cl,7.0,3.4,-7.5,1.0,-10.8,.,.
O=C(NCc1cccc(C(F)(F)F)c1)c1ccc2c(c1)OCO2,.,4.8,.,.,-23.2,.,.
COc1ccc(CNC(=O)CSc2n[nH]c(C)c2[N+](=O)[O-])cc1,3.3,-0.3,-0.6,-0.9,-31.8,.,.
Oc1c(C(c2cccs2)N2CCN(c3ccccc3)CC2)ccc2cccnc12 (stereo not given),83.3*,0.3,59.3*,98.4*,69.1*,-19.6,-5.9
CCCC1=[N+](CC(=O)c2ccc(C)cc2)CCn2cccc21,7.4,6.9,-21.3,-2.8,-13.6,.,.
COC(=O)c1ccc2nc(Nc3nc4ccc(F)cc4s3)sc2c1,2.4,0.3,42.5,-2.3,94.5*,101.2*,16.4
CCN(CC)S(=O)(=O)c1ccc(N/N=C/c2cc(OC)ccc2O)nc1,54.5*,15.6,74.0*,81.5*,67.7*,74.4*,3.9
Cc1csc(NC(=O)c2cc3c(s2)CCCCC3)n1,2.5,0.1,-128.6,-3.3,72.3*,51.9,-1.0
COC(=O)c1ccc(N2CCOCC2)c(NC(=O)c2ccco2)c1,.,2.3,.,.,-1.2,.,.
Cc1cc(C)c2nc(NC(=O)[C@@H](NC(=O)c3cccc(S(=O)(=O)N4CCOCC4)c3)C(C)C)sc2c1,10.5,-7.1,-10.0,3.4,73.8*,100.0*,45.2*
O=C(NCCc1ccccc1)c1ccc2c(c1)OCCO2,.,2.5,.,.,96.9*,95.1*,-3.8
CN1CCN(C(c2ccc(C(F)(F)F)cc2)c2ccc3cccnc3c2O)CC1 (stereo not given),.,2.2,.,.,48.1,.,.
COc1cc(CNC(C)C)c(Br)cc1OC1CCCC1,8.6,0.6,16.9,3.6,-23.8,.,.
Cc1ccc(NC(=S)c2nc3ccccc3[nH]2)c(C)c1,2.7,5.3,-133.4,-4.1,-60.5,.,.
Cc1ccc(NC(=O)c2cc(C)n(-c3cccc(C)c3)c2C)cc1,-0.7,-4.7,-62.8,0.8,77.5*,88.6*,-1.0
O=C(O)/C=C/C(=O)NC1CCC(CC2CCC(NC(=O)/C=C/C(=O)O)CC2)CC1 (stereo not given),3.3,-1.6,-15.6,-1.0,-6.3,.,.
Cc1nn(-c2nc3ccccc3[nH]2)c(=O)c2ccccc12,87.2*,84.6*,74.1*,83.2*,110.0*,104.5*,63.1*
O=C(O)c1ccc(N/N=C/c2c(F)cccc2Cl)cc1,.,-0.8,.,.,65.6*,54.8,-0.5
O=C(CSc1nnc2ccc(-c3ccncc3)nn12)c1cccs1,5.5,0.4,-14.3,2.8,62.6*,-14.8,-5.6
CN(C)c1ccc(/C=N/Nc2cccc(C(=O)O)c2)cc1,.,0.1,.,.,75.2*,109.2*,11.4
Cc1ccc(/C=N/Nc2nc3ccccc3s2)o1,6.3,16.0,-166.9,0.2,-40.2,.,.
O=C(CCCc1ccccc1)c1ccc2c(c1)OCCO2,5.0,3.1,-41.7,4.9,70.2*,88.2*,-5.4
SMILES,BaF3 parental,IEC-6 tox-1,APP 5UTR inh,Ba/F3 V617F tox,KLF5 inhibitor,KLF5 inh confirm,IEC-6 tox-2
COc1ccc(Cl)cc1C(=O)Nc1nc2ccccc2[nH]1,.,20.0,.,.,79.8*,70.3*,13.6
CCc1nnc(SCC(=O)NC2CC2)n1CC,.,-6.0,.,.,-9.2,.,.
COc1ccc2nc(/N=C(\N)NC(=O)C(C)(C)C)nc(C)c2c1,19.4,8.1,-16.1,17.1,-41.4,.,.
COc1ccc(S(=O)(=O)Nc2cccc(-c3ccc4nncn4n3)c2)cc1F,79.1*,59.4*,62.7*,80.7*,69.9*,80.6*,33.6*
O=C(O)c1ccc(N=Nc2c(O)ccc3ncccc23)cc1,.,7.5,.,.,86.8*,15.3,13.8
COc1cccc2c1C(CO)N1C(C#N)C3CC(C(=O)O)C(C1C2)N3C (stereo not given),95.1*,100.4*,.,93.8*,109.9*,108.8*,99.8*
COc1ccc(Cl)cc1S(=O)(=O)N1CCC(C(=O)NC2CC2)CC1,.,-3.1,.,.,3.3,.,.
Cn1c(NC(=O)C[n+]2cc(-c3ccc(Cl)cc3)n3c2CCC3)cc(=O)n(C)c1=O,7.4,2.9,-0.5,1.4,-38.3,.,.
COC(=O)CNc1nc(Cl)nc(Nc2ccc(Cl)cc2)n1,4.5,-4.1,-10.6,-3.6,-1.2,.,.
COc1cc(C2OCC3C(c4ccc(OC5OC(CO)C(O)C(O)C5O)c(OC)c4)OCC23)ccc1O (stereo not given),-3.8,-4.3,8.0,-3.5,-15.6,.,.
CC(C)(C)c1ccc(C(=O)O/N=C(\N)c2ccccc2)cc1,.,-1.2,.,.,71.3*,65.8*,7.0
O=C(Nc1cccc(C(=O)O)c1)Nc1ccc2c(c1)OCO2,.,1.9,.,.,95.5*,89.0*,5.1
CC(=O)NC(Cc1cccc(C)c1)C(=O)NC1CCN(S(=O)(=O)c2ccccc2)CC1 (stereo not given),.,-2.6,.,.,1.8,.,.
c1ccc(-c2ccc(-c3nc(-c4ccccn4)no3)cc2)cc1,12.4,8.0,46.1*,11.9,83.6*,104.4*,14.2
O=C(NCCc1ccccc1)c1ccc2c(c1)OCCCO2,.,2.2,.,.,100.0*,109.1*,15.3
CN(C)c1nc(N(C)C)nc(N(C#N)CCOc2ccccc2)n1,7.4,4.5,-17.6,3.4,-22.6,.,.
C/C=C/c1ccc(OCC(=O)OCc2csc(CC(=O)Nc3ccccc3C)n2)c(OC)c1,.,-5.7,.,.,-37.6,.,.
O=C(C[n+]1ccc(C(=O)NCc2ccccc2)cc1)c1ccc2c(c1)OCCO2,1.7,4.1,6.6,-2.8,20.1,.,.
COc1ccc(-n2c(-c3ccccc3)nnc2-c2ccc(Cl)cc2)cc1,2.0,-8.3,-14.0,-0.9,6.2,.,.
CN(C)c1ccc(/C=C(\C#N)c2ccccn2)cc1,7.4,9.5,-95.0,3.1,68.8*,65.8*,14.9
O=[N+]([O-])c1ccc(N=Nc2c(Cl)cc(O)cc2Cl)cc1,94.9*,12.8,.,81.2*,33.1,58.3,22.4*
Cc1c(C(=O)N2CCN(Cc3ccccc3)CC2)oc2c1C(=O)CC(C)(C)C2,.,-3.8,.,.,-29.6,.,.
Cc1nn2c(-c3ccccc3)ccnc2c1Br,.,10.4,.,.,-10.8,.,.
